Most compounds without a hit are left out; they make up all but 11% or so of the library.
ALDH1A1 inh = qHTS Assay for Inhibitors of Aldehyde Dehydrogenase 1 (ALDH1A1). 7.3% of 220,000 active. Purified ALDH1A1, NADH fluorescence, propionaldehyde substrate. Aldehyde dehydrogenase 1A1 (Homo sapiens), P00352. Potency, µM (series often up to 75.3 µM), actives largely listed as inhibitors; active = well fitted inhibition curve with a large enough effect, not every such curve was filed as active; inconclusive = small, poorly fitted or top-dose-only effect, or another doubt; inactive = no such curve, though single readings can be large or run the other way
CBFb-RUNX1 inh = qHTS Assay for Compounds Blocking the Interaction Between CBF-beta and RUNX1 for the Treatment of Acute Myeloid Leukemia. AlphaScreen CBFb-His/RUNX1-biotin binding, biochemical. Potency, µM (highest dose often 59.8 µM), hits mostly inhibitors. Runt-related transcription factor 1 (Homo sapiens) + Core-binding factor subunit beta …. 230,000 tested, under 10 active
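Bead-based AlphaScreen assay; binding partners His-tagged CBF-beta and biotinylated RUNX1 at 30 nM each. Compound exposure 15 min after a 20-min protein preincubation; bead step 90 min; all steps at room temperature.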
HPGD inh = qHTS Assay for Inhibitors of HPGD (15-Hydroxyprostaglandin Dehydrogenase). 15-hydroxyprostaglandin dehydrogenase [NAD(+)] (Homo sapiens), P15428. purified HPGD, NADH fluorescence kinetic, PGE2 substrate. Potency, µM, most hits filed as inhibitors. 4.3% of 150,000 active. AID 894, 2007; active = well fitted inhibition curve with a large enough effect, not every such curve was filed as active; inconclusive = small, poorly fitted or top-dose-only effect, or another doubt; inactive = no such curve, though single readings can be large or run the other way
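NADH formation kinetics: reaction with 30 uM PGE2 and 1 mM NAD+ (final), 20 nM enzyme, Tris-HCl pH 8 with Tween 20, after 15 min compound preincubation at room temperature. Fluorescence change, last versus first of five reads.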
HTT ATP protect = qHTS Multiplex Assay to Identify Dual Action Probes in a Cell Model of Huntington: Cytoprotection (ATP); AID 1471, 2008; PC12 HTT-Q103 induced, cytoprotection, ATP luminescence, 40 h; Potency, µM (top dose mostly 56.4 µM), actives largely listed as activators; 0.14% of 230,000 active; also: nearly all actives have a fitted effect of over 45% in size
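Cells were plated at 1500 per well in phenol red-free DMEM with 5% equine and 5% calf serum. Tebufenozide (100 nM final) and compounds were added, then ATPlite reagent, and luminescence was read.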
PNC assembly inh = High Content Assay for Compounds that inhibit the Assembly of the Perinucleolar Compartment; PC3M PTB-GFP, PNC prevalence imaging, 16 h; active compounds read low; activity change (PNC), negative = inhibition, % at 10 µM; 3.1% of 140,000 active;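 active = readout at or below -70, meaning at least 70% loss of cells showing the perinucleolar compartment, a nuclear body marking cancer cells; inconclusive = readout between -30 and a set limit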
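Read-out is percentage of cells bearing a perinucleolar compartment, from automated 20x imaging of fixed, Hoechst-stained PC3M PTB-GFP cells. Cells were seeded 4 h, then exposed 16 h to compound (23 nl of library stock) in duplicate plates.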
HttQ103 aggreg = qHTS Multiplex Assay to Identify Dual Action Probes in a Cell Model of Huntington: Aggregate Formation (GFP) | PC12 HttQ103-GFP aggregates, Acumen cytometry, 40 h | AID 1688, 2009 | Potency, µM (titrated, usually from 46.1 µM), usual class: inhibitors | 1.1% of 220,000 active; also: nearly all actives have a fitted effect of over 60% in size
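Aggregate formation scored by laser-scanning cytometer (488 excitation, 500–530 emission) in lysed PC12 cells expressing Q103-GFP after 100 nM tebufenozide induction; library tested in dose series, with ATPLite reagent added in the multiplex.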
Of the large screens only hits and unclear results are named; the others gave an inactive call; ! = a repeat was not active. Unless noted, calls follow the shape of the dose curve; as a rule, active = well fitted curve in the direction sought with a large enough effect; inconclusive = small, poorly fitted or top-dose-only effect, or another doubt; inactive = no such curve, though single readings can be large; an effect the other way counts as inactive or inconclusive.

CC(C)Cc1nc(S(=O)(=O)c2ccc(Cl)cc2)c(N2CCOCC2)o1	ALDH1A1 inh inconclusive
CCOC(=O)C1C(=O)CC(=O)CC1CC(C)SCC (centres undefined)	ALDH1A1 inh 13µM
O=c1c2ccccc2sc2nc(C3CCCCC3)n(Cc3ccco3)c(=O)c12	ALDH1A1 inh 1.4µM, HPGD inh 16µM
Cc1nnc(SCC(=O)N2c3ccccc3CC2C)[nH]c1=O (centres undefined)	ALDH1A1 inh 11µM
C[C@H]1Cc2c(COc3ccccc3)nc3c(c2CO1)CN(C(=O)c1cccnc1)CC3	none (no result: PNC assembly inh, HttQ103 aggreg)
Cc1cc(Nc2ccccc2)nc(-c2ccccc2O)n1	HttQ103 aggreg inconclusive
COc1cc(CN2CC(=O)N(c3ccc(C)c(C)c3)C2=S)cc(OC)c1OC	none
COc1ccccc1CN1CCCC2(CCN(C(C)=O)CC2)C1	none (no result: CBFb-RUNX1 inh, PNC assembly inh, HttQ103 aggreg)
CCOc1ccc(Oc2c(/C=N/NC(N)=O)c(C)nn2-c2ccccc2)cc1	ALDH1A1 inh 31.6µM, HTT ATP protect inconclusive, HttQ103 aggreg inconclusive
O=C1/C(=C/c2cccs2)SC(=S)N1c1ccccc1	none
CCC(=O)NC(=S)Nc1ccc(NC(=O)c2ccco2)cc1	HTT ATP protect inconclusive (no result: HPGD inh, PNC assembly inh)
COCCCNC(=O)/C=C/c1c(Cl)cccc1Cl	HPGD inh 15.8µM (no result: HTT ATP protect)
CN1CCC2(CC1)CCN(C(=O)c1cccc(F)c1)CC2	HTT ATP protect inconclusive (no result: CBFb-RUNX1 inh, PNC assembly inh, HttQ103 aggreg)
CN(CC(=O)N1CCc2ccccc21)S(=O)(=O)c1ccc(Cl)cc1	none
Cc1nn(-c2ccccc2)c(Cl)c1CN(C(=O)CCl)c1cccc2ccccc12	ALDH1A1 inh 28µM, HttQ103 aggreg 13µM
c1cnc2ccc(C(c3nnnn3C3CCCC3)N3CCN4CCCC4C3)cc2c1 (centres undefined)	none
Cc1ccoc1C(=O)NCCNc1ccc(Cl)cc1[N+](=O)[O-]	CBFb-RUNX1 inh inconclusive (no result: HTT ATP protect)
Cc1[nH]nc2c1C(CC(C)C)C(C#N)=C(N)O2 (centres undefined)	none (no result: ALDH1A1 inh, HPGD inh, PNC assembly inh)
O=[N+]([O-])C1=C(Nc2cccc3ccccc23)CS(=O)(=O)C1	ALDH1A1 inh inconclusive, HPGD inh 20µM
Cc1cc(C)c2cc(CN(Cc3ccco3)C(=S)NCC3CCCO3)c(=O)[nH]c2c1 (centres undefined)	ALDH1A1 inh 25µM (no result: HPGD inh, PNC assembly inh)
CC(=O)N1CCN(c2ccc(Nc3ncnc4c3oc3ccccc34)cc2)CC1	ALDH1A1 inh inconclusive, HttQ103 aggreg 17.8µM
CC(=O)O[C@@H]1[C@@]2(C)O[C@H]2CC[C@]23O[C@H]2[C@H](OC3=O)C2=C(C)C(=O)O[C@@]21O	ALDH1A1 inh 28µM (no result: HTT ATP protect)
COc1cc([N+](=O)[O-])cc2sc(NC(=O)c3c(F)cccc3F)nc12	ALDH1A1 inh 7.9µM (no result: HPGD inh, PNC assembly inh)
O=c1c2c(nc3c(-c4cccc5ccccc45)c[nH]n13)CCC2	ALDH1A1 inh inconclusive, HPGD inh inconclusive, HttQ103 aggreg inconclusive
COCCn1nnnc1C(c1cc2ccc(C)cc2[nH]c1=O)N(Cc1ccco1)Cc1cccs1 (centres undefined)	ALDH1A1 inh 17.8µM
CC(=O)/C(=C\c1ccccc1F)C(=O)c1ccccc1	none (no result: CBFb-RUNX1 inh, PNC assembly inh, HttQ103 aggreg)
CCN[C@@H]1C[C@H](C)S(=O)(=O)c2sc(S(N)(=O)=O)cc21	none (no result: PNC assembly inh)
COc1ccc(CN(Cc2cc3cc4c(cc3[nH]c2=O)OCO4)C(=O)NC2CCCCC2)cc1	ALDH1A1 inh inconclusive, HPGD inh inconclusive, PNC assembly inh -97
COc1cccc(N=C2SC(CC(=O)Nc3ccccc3)C(=O)N2Cc2ccccn2)c1 (centres undefined)	ALDH1A1 inh 8.9µM (no result: HPGD inh, PNC assembly inh)
CC(C)(C)c1ccc(CNc2cc(N3CCOCC3)ccc2[N+](=O)[O-])cc1	ALDH1A1 inh 1.58µM, CBFb-RUNX1 inh inconclusive, HttQ103 aggreg inconclusive (no result: HPGD inh)
Cc1noc(C)c1CSc1nc2[nH]ncc2c(=O)n1-c1ccccc1	ALDH1A1 inh 1.3µM, PNC assembly inh -100, HttQ103 aggreg inconclusive
CCOC(=O)C1=C(C)Nc2ccc(C)cc2S1	none

Bioassay records as filed in PubChem BioAssay.
